Compounds with a hit are over-represented: about 1.7% of the library has one in this group of screens.
GLP-1R agonist – qHTS of GLP-1 Receptor Agonists | Glucagon-like peptide 1 receptor (Homo sapiens), P43220 | HEK293 GLP-1R CRE-luciferase, luminescence, 4-6 h; cells express a hypersensitive GLP-1R form | Potency, µM (series often up to 45.6 µM), without a hit: at the top dose activation, hits mostly activators | actives 0.007% (n = 380,000); also: % of control where 0% means no effect
Target sequence (P43220 whole entry, looked up): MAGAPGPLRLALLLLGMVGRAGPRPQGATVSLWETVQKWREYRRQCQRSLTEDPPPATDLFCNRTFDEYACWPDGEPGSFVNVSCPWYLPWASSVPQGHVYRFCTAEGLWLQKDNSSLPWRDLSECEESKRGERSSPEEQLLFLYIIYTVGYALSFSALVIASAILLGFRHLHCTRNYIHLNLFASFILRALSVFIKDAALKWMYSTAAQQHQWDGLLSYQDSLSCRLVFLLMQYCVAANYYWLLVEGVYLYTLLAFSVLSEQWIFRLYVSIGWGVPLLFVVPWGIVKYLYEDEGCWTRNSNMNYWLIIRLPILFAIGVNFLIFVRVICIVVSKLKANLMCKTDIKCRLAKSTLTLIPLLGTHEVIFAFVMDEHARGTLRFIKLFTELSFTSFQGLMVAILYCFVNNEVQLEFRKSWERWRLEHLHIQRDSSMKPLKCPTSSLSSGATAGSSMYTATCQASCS
GLP1R cytotox – qHTS of GLP-1 Receptor Inverse Agonists: Cytotox Screen; AID 624418, 2012; HEK293 cAMP-luciferase reporter cells, luminescence, 24 h; actives 0.13% (n = 410,000); Potency, µM (series often up to 38.3 µM), inactives show at the top dose activity change, negative = inhibition, hits mostly inhibitors;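 also: loss of luciferase light is scored as toxicity; % is scaled to controls: 0 for no effect and ±100 for the full control effect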
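1536-well qHTS counterscreen of the MLSMR; 200 cells/uL, 12 h pre-incubation, 23 nL cpd, 24 h at 37 deg C 5% CO2, luciferase detection reagent, 12 min RT, luminescence. Inhibition = undesired.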
PTHR1 agonist – qHTS for PTHR1 Agonists: Primary Screen | actives 0.075% (n = 410,000) | Potency, µM (titrated, usually from 115 µM), inactives show top-dose activation, actives largely listed as activators | HEK293 GP2 PTHR1 cells, GloSensor cAMP luminescence, 1 h | Parathyroid hormone/parathyroid hormone-related peptide receptor (Homo sapiens), Q03431; also: nearly all actives have a fitted effect of over 55% in size
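HEK-293-derived GP2 cells expressing PTHR1 and a GloSensor cAMP reporter, 3,000/well, plated overnight, given luciferin plus IBMX (each 0.5 mM as added) for 1 h at 37 °C, then compound for 1 h at 37 °C. Luminescence was read after 15 min at room temperature.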
GLP-1R inv ag – qHTS of GLP-1 Receptor Inverse Agonists (Inhibition Mode) | Glucagon-like peptide 1 receptor (Homo sapiens), P43220 | HEK293 GLP-1R CRE-luciferase, luminescence, 24 h; GLP-1R form is constitutively active | Potency, µM (top dose mostly 38.3 µM), for inactives: at the highest dose activity change, negative = inhibition, actives largely listed as inhibitors | actives 1.6% (n = 410,000) | AID 624417, 2012; also: % is scaled to controls: 0 for no effect and ±100 for the full control effect; nearly all actives have a fitted effect of over 55% in size
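HEK293 cells stably co-expressing constitutively active GLP-1R and a cAMP-responsive luciferase reporter were seeded in DMEM with 10% Nu serum, given compounds after 12 h, and incubated 24 h at 37 deg C. Luminescence was then read.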
* marks the source's active call; other numbers are inactive results; [ ] = remark or other dose. Calls follow the shape of the dose curve; as a rule, active = well fitted curve in the direction sought with a large enough effect; inconclusive = small, poorly fitted or top-dose-only effect, or another doubt; inactive = no such curve, though single readings can be large; an effect the other way counts as inactive or inconclusive. Potency is read from the fitted curve at half-maximal effect.

`CCN(CC)CCOc1ccc(/C(=C(/Cl)c2ccccc2)c2ccccc2)cc1` gave GLP-1R agonist 10.3%, GLP1R cytotox inconclusive, PTHR1 agonist 0.5% and GLP-1R inv ag 11.2µM*.
`Cc1nc(N2N=C3/C(=C/c4ccc(F)cc4)CCCC3C2c2ccc(F)cc2)sc1C(=O)N(C)C` (configuration not stated) gave GLP-1R agonist -4.4%, GLP1R cytotox 410.1%, PTHR1 agonist -20.5% and GLP-1R inv ag 10µM*.
For C[C@@H](NC(=O)c1nc[nH]c1C(=O)NCc1ccc(CNC(=O)OC(C)(C)C)cc1)c1ccccc1 the results were GLP-1R agonist 9.0%, GLP1R cytotox inconclusive, PTHR1 agonist -40.5% and GLP-1R inv ag inconclusive.
For C[N+]1(CCF)[C@@H]2CC[C@@H]1CC(OC(=O)C(O)(c1ccccc1)c1ccccc1)C2 (some centres not stated) the results were GLP-1R agonist 10.7%.
`CN(C)C(=O)Oc1ccc(Cl)c2cccnc12` gave GLP-1R agonist 0.5%, GLP1R cytotox -4.2%, PTHR1 agonist inactive and GLP-1R inv ag -1.0%.
For C[N+](C)(C)CCOC(=O)C(O)(c1ccccc1)c1ccccc1 the results were GLP-1R agonist 0.5%.
COc1cc(C2NCc3ccccc3-n3cccc32)ccc1O (configuration not stated) was read as GLP-1R agonist -3.4%, GLP1R cytotox -27.0%, PTHR1 agonist -18.6%[57.5 µM] and GLP-1R inv ag 10µM*.
COC(=O)C1=C(c2ccc(OC(F)(F)F)cc2)C[C@@H]2CC[C@H]1N2C(=O)NCc1ccc(F)cc1 was read as GLP-1R agonist 0.0%, GLP1R cytotox -9.3%, PTHR1 agonist -12.1% and GLP-1R inv ag inconclusive.
Screening CCn1nc(-c2cccs2)nc2c(=O)n(C)c(=O)nc1-2 returned GLP-1R agonist -28.3%, GLP1R cytotox inconclusive, PTHR1 agonist -31.2%[57.5 µM] and GLP-1R inv ag 2.82µM*.
C=C1CC2(CC(c3ccccc3)OC(c3ccccc3)C2)OC1=O (configuration not stated) was read as GLP-1R agonist -5.5%, GLP1R cytotox inconclusive, PTHR1 agonist -51.8% and GLP-1R inv ag inconclusive.
For CC(C)(C#CC(=O)O)OOC(c1ccccc1)(c1ccccc1)c1ccccc1 the results were GLP-1R agonist -5.8%, GLP1R cytotox -19.6%, PTHR1 agonist -54.9% and GLP-1R inv ag 11.2µM*.
Screening CCN(CC)CCNC(=O)c1cc2c(-c3ccc(Cl)cc3)nn(C)c2s1 returned GLP-1R agonist -7.4%, GLP1R cytotox inconclusive, PTHR1 agonist -6.0% and GLP-1R inv ag 5.62µM*.
`Cc1cc(C)cc(NC(=O)CCCn2c3ccccc3c(=O)c3ccccc32)c1` gave GLP1R cytotox 74.6%, PTHR1 agonist inactive and GLP-1R inv ag 3.55µM*.
For CCCCCCCCCCCCCCCC[n+]1ccccc1 the results were GLP-1R agonist -7.3%, GLP1R cytotox inconclusive, PTHR1 agonist -91.7% and GLP-1R inv ag 3.55µM*.
`Nc1c(C(=O)NCC2CCCO2)c2nc3ccccc3nc2n1-c1ccccc1` (configuration not stated) gave GLP-1R agonist 0.8%, GLP1R cytotox inactive, PTHR1 agonist inactive and GLP-1R inv ag inconclusive.
`C=CCC1=C(C)C(OC(=O)C2C(C=C(C)C)C2(C)C)CC1=O` (configuration not stated) gave GLP-1R agonist -0.2%[96 µM].
For CCOC(=O)c1ccc(NC(=O)Nc2cc3c(cc2N2CCCCC2)n(CC)c(=O)n3CC)cc1 the results were GLP-1R agonist -12.8%, GLP1R cytotox -22.1%, PTHR1 agonist inactive and GLP-1R inv ag 10µM*.
`COc1ccc(OC)c(NC(=O)c2nc(S(=O)(=O)Cc3ccc(F)cc3)ncc2Cl)c1` gave GLP1R cytotox inconclusive, PTHR1 agonist inactive and GLP-1R inv ag inconclusive.
O=C(Nc1cc(Sc2nc3ccccc3s2)cc([N+](=O)[O-])c1)c1ccccc1 was read as GLP-1R agonist -3.6%, GLP1R cytotox inconclusive, PTHR1 agonist -34.8% and GLP-1R inv ag inconclusive.
`Oc1ccc(N=Nc2nc(-c3ccccc3)c(-c3ccccc3)[nH]2)cc1` gave GLP-1R agonist -1.4%, GLP1R cytotox 10µM*, PTHR1 agonist inactive and GLP-1R inv ag 5.62µM*.
`CNCCCN1c2ccccc2CCc2ccccc21` gave GLP-1R agonist -2.2%, GLP1R cytotox -10.5%, PTHR1 agonist inactive and GLP-1R inv ag 3.98µM*.
For COc1ccc(-c2nn(-c3ccccc3)cc2C(=O)N2c3ccc(C)cc3C3CN(C)CCC32)cc1 (configuration not stated) the results were GLP-1R agonist 8.6%, GLP1R cytotox 4.0%, PTHR1 agonist inactive and GLP-1R inv ag 14.1µM*.
`CCC(N)CCc1c[nH]c2ccccc12` (configuration not stated) gave GLP-1R agonist -0.5%[110 µM].
O=c1c2ccccc2nc(/C=C/c2ccc(O)cc2)n1-c1ccc(O)cc1 was read as GLP-1R agonist 13.4%, GLP1R cytotox 92.6%, PTHR1 agonist -45.1% and GLP-1R inv ag -23.7%.
Screening COc1cccc(CC(=O)N2CCN(Cc3cccc(Cl)c3)CC2)c1 returned GLP-1R agonist 13.2%, GLP1R cytotox -15.9%, PTHR1 agonist -13.9% and GLP-1R inv ag inconclusive.
Screening Cc1ccc(S(=O)(=O)N2CCC(C(=O)OCc3ccccc3)CC2)cc1C returned GLP-1R agonist 12.6%, GLP1R cytotox -10.9%, PTHR1 agonist -75.7% and GLP-1R inv ag 10µM*.
CCOc1cc(C2NCc3ccccc3-n3cccc32)ccc1OC (configuration not stated) was read as GLP-1R agonist -4.2%, GLP1R cytotox 0.4%, PTHR1 agonist inactive and GLP-1R inv ag 10µM*.
For Oc1c(Br)cc(Br)cc1CN1CCN(Cc2ccccc2)CC1 the results were GLP-1R agonist 19.5%, GLP1R cytotox 6.0%, PTHR1 agonist -50.3% and GLP-1R inv ag 10µM*.
C[C@@H]1[C@H](O)[C@@H](C)C=CC=CCCC=CC=CC=CC=C[C@H](O[C@H]2O[C@@H](C)[C@H](O)[C@@H](N)[C@@H]2O)CC2O[C@](O)(C[C@@H](O)[C@H](O)CC[C@@H](O)C[C@@H](O)C[C@@H](O)CC(=O)O[C@H]1C)C[C@H](O)[C@H]2C(=O)O was read as GLP-1R agonist 5.9%.
`CCc1cccc(NC(=O)c2ccc(NC(=O)N3CCSc4ncccc43)cc2)c1` gave GLP1R cytotox -9.8%, PTHR1 agonist -32.2% and GLP-1R inv ag -6.0%.
COc1ccccc1C(=O)Nc1ccc2nc(SCC(=O)N3CCCc4ccccc43)sc2c1 was read as GLP1R cytotox -13.1%, PTHR1 agonist inactive and GLP-1R inv ag inconclusive.
Screening O=C(Nc1ccc2nc3n(c(=O)c2c1)CCCCC3)c1cccc(C(F)(F)F)c1 returned GLP1R cytotox 0.1%, PTHR1 agonist -93.7% and GLP-1R inv ag 3.9%.
Screening CCOc1ccc(-c2cc(C(=O)N3CCN(S(=O)(=O)c4cc(Cl)ccc4OC)CC3)[nH]n2)cc1 returned GLP1R cytotox -12.6%, PTHR1 agonist -2.9% and GLP-1R inv ag inconclusive.

Assay outcomes: PubChem BioAssay, National Center for Advancing Translational Sciences (NCATS)
